Measurements from PubChem BioAssay (Tox21).
Results filed as inconclusive are left out. Activity calls are given as the source filed them. Unless noted, the call rests on the fitted dose curve; in most records, active means well fitted curve in the direction sought with a large enough effect in the repeat runs; inconclusive means weak or mixed curves; inactive means no such curve, though single readings can be large; an effect the other way counts as inactive or inconclusive.

Tests used:
[1] = qHTS assay to identify small molecule agonists of H2AX (AID 1224845; active means well fitted activation curve with a large enough effect in the signal ratio in the repeat runs, not every such curve was filed as active; the % refers to the signal ratio)
How it was run: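 Phospho-H2AX Ser139 measured by HTRF (ex 320 nm; em 665 and 620 nm) after 24 hr antibody incubation. Compounds, 15 concentrations, 0.76% DMSO, were applied to CHO-K1 cells for 3hr at 37C before lysis.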

[2] = qHTS assay to identify small molecule agonists of the hypoxia (HIF-1) signaling pathway (AID 1224846; active means well fitted activation curve with a large enough effect in the signal ratio in the repeat runs, not every such curve was filed as active; the % refers to the signal ratio)
How it was run: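 HRE-bla ME-180 cells (beta-lactamase reporter under hypoxia response element) were plated at 2,000 cells/well in medium with 0.5% dialyzed FBS, rested 5 hrs, then given compounds in DMSO for 17 hrs at 37C, 5% CO2. Reporter induction was read with CCF4-AM FRET substrate.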

[3] = qHTS assay to identify small molecule agonists of H2AX - cell viability counter screen (AID 1224847; calls by dose curve;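 further: wild-type CHO-K1 cells; top concentration of the series differs between compounds; nearly all actives have a fitted effect of over 30% in size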)
How it was run: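 For this counter screen, overnight-attached CHO-K1 cells received test compounds (15 concentrations, 0.76% DMSO final); 3 hr later at 37C, CellTiter-Glo reagent was added and luminescence recorded after 30 min at room temperature.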

[4] = qHTS RealTime-Glo MT Cell Viability Assay in HepG2 cells - 24 hour (AID 1224867); further: nearly all actives have a fitted effect of over 50% in size
How it was run: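 Cells + NanoLuc/prosubstrate dispensed (600 cells/well) → 5 h at 37 C/5% CO2 → compounds in DMSO transferred → 40 h incubation at 37 C, luminescence read at 0, 8, 16, 24, 32, 40 h.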

[5] = qHTS RealTime-Glo MT Cell Viability Assay in HEK293 cells - 32 hour (AID 1224868); further: nearly all actives have a fitted effect of over 50% in size; further: potency means the concentration at half of the fitted maximal effect; on activity change, negative = cytotoxic: top concentration of the series differs between compounds
How it was run: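 Tox21 10K qHTS, HEK293, 600 cells/well, RealTime-Glo reagent co-dispensed with cells; 5 h preincubation, compound by pintool, 37 C, luminescence at 0–40 h.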

[6] = A CellTox Green Cytotoxicity Assay to monitor cytotoxicity in HEK293 cells - 0 hour (AID 1224869); further: nearly all actives have a fitted effect of over 50% in size
How it was run: (§1)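 HEK293 cells premixed with CellTox Green dye were seeded at 600 cells/well and left 5 h at 37 C/5% CO2 before pin transfer of 23 nL compound in DMSO. Fluorescence from dye bound to dead-cell DNA was read during 40 h treatment.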

[7] = qHTS RealTime-Glo MT Cell Viability Assay in HepG2 cells - 40 hour (AID 1224870); further: nearly all actives have a fitted effect of over 50% in size
How it was run: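 Real-time viability: cells seeded at 600 per well together with NanoLuc and cell-permeant prosubstrate, compounds added after 5 h incubation. Luminescence tracked at 0, 8, 16, 24, 32 and 40 h of exposure.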

[8] = A CellTox Green Cytotoxicity Assay to monitor cytotoxicity in HEK293 cells - 40 hour (AID 1224871); further: nearly all actives have a fitted effect of over 45% in size
How it was run: as §1

[9] = qHTS assay to identify small molecule antagonists of the estrogen related receptor (ERR) signaling pathway from Tox21 library (AID 1224848); further: nearly all actives have a fitted effect of over 50% in size
How it was run: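 Antagonist-mode screen of the Tox21 10K library in an NTP-provided ERR reporter cell line; 18 h compound exposure at 37 C, luminescence measured with ONE-Glo.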

[10] = qHTS assay to identify small molecule agonists of the estrogen related receptor (ERR) signaling pathway from Tox21 library (AID 1224849; calls by dose curve; further: nearly all actives have a fitted effect of over 15% in size); conditions: ERR reporter cell line, ONE-Glo luciferase, 18 h; at 92.4 µM (top of the series) unless noted
How it was run: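 ERR reporter cell line (NTP) seeded, rested 6 h at 37 C/5% CO2, then pinned with Tox21 compounds in DMSO. After 18 h at 37 C, ONE-Glo luciferase luminescence was read following 30 min at room temperature.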
On the % scale 0 is the no-effect control and ±100 the full control effect.

O=C1OC[C@H](Cc2cccc(O)c2)[C@H]1Cc1cccc(O)c1
inactive: Potency [1] | outcome [2] | Potency [3] | Potency [4] | Potency [5] | Potency [6] | Potency [7] | Potency [8]

CC(=O)OCCC1CCCCC1
inactive: Potency [1] | outcome [2] | Potency [3] | Potency [4] | Potency [5] | Potency [6] | Potency [7] | Potency [8]

c1ccc2sc(SSc3nc4ccccc4s3)nc2c1
inactive: activation (H2AX phosphorylation) [1] 0.89% [at 31.6 µM] | activation [2] 0.936% [at 15.8 µM] | activity change, negative = cytotoxicity [3] 3.41% [at 31.6 µM] | activity change, negative = cytotoxicity [4] 4.65% [at 15.8 µM] | activity change, negative = cytotoxic [5] 12.7% [at 15.8 µM] | cytotoxicity [6] 4.7% [at 15.8 µM] | activity change, negative = cytotoxic [7] -0.0307% [at 15.8 µM] | cytotoxicity increase [8] 14.8% [at 15.8 µM]

Cc1ccc2c(c1)CCCN2
inactive: Potency [1] | outcome [2] | Potency [3] | Potency [4] | Potency [5] | Potency [6] | Potency [7] | Potency [8]

CSCC[C@H](NC(=O)[C@H](Cc1c[nH]c2ccccc12)NC(=O)CCNC(=O)OC(C)(C)C)C(=O)N[C@@H](CC(=O)O)C(=O)N[C@@H](Cc1ccccc1)C(N)=O
inactive: Potency [1] | outcome [2] | Potency [3] | Potency [4] | Potency [5] | Potency [6] | Potency [7] | Potency [8]

COC(=O)CC(C(C)=O)C(=O)OC (configuration not stated)
inactive: Potency [1] | outcome [2] | Potency [3] | Potency [4] | Potency [5] | Potency [6] | Potency [7] | Potency [8]

CC[C@@H](CO)NCCN[C@@H](CC)CO
inactive: Potency [1] | Potency [3] | Potency [9] | activity change, positive = activation [10] 0.599% [at 42.5 µM] | Potency [4] | Potency [5] | Potency [6] | Potency [7] | Potency [8]

c1ccc(CCCc2ccncc2)cc1
inactive: Potency [1] | outcome [2] | Potency [4] | Potency [5] | Potency [6] | Potency [7]

CCN(CC)CCOC(=O)C(c1ccccc1)c1ccccc1
inactive: Potency [1] | Potency [3] | Potency [4] | Potency [5] | Potency [6] | Potency [7] | Potency [8]

Oc1ccc2c(c1)Cc1ccccc1-2
active: Potency [5] 19.5 µM
inactive: Potency [1] | outcome [2] | Potency [9] | Potency [4] | Potency [6] | Potency [7]
